# Laboratory results from the supplement of paper PMC6555819.
# Legend:
# Experiment in all cases: PBM binding z-score (relative to random genomic background probes); higher = stronger binding; sequences stand for … in GC…GCGATTGACAGCGTAGAATGAAGG
# [1] = tested on: FXR:RXRa (NR concentration 270 nM, RXRa partner concentration 90 nM)
# Procedure, shortened: (§1)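 For binding z-scores, the reference was random background probes on custom Agilent 4×180K protein-binding microarrays. These arrays were incubated 1 h with ligand-free nuclear receptor dimers in PBS pH 7.4, 2% milk, 0.02% Triton X-100, 1 mM DTT, 0.2 mg/mL BSA and 0.4 mg/ml salmon testes DNA. Fluorescence was scanned after antibody detection of each partner (one per run) and regression-normalized.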
# [2] = tested on: LXRa:RXRa (NR concentration 270 nM, RXRa partner concentration 90 nM)
# Procedure, shortened: as §1
# [3] = tested on: LXRa homodimer (NR concentration 270 nM)
# Procedure, shortened: as §1
# [4] = tested on: LXRb:RXRa (NR concentration 270 nM, RXRa partner concentration 90 nM)
# Procedure, shortened: as §1
# [5] = tested on: LXRb homodimer (NR concentration 270 nM)
# Procedure, shortened: as §1
# [6] = tested on: PPARa:RXRa (NR concentration 270 nM, RXRa partner concentration 90 nM)
# Procedure, shortened: as §1
# [7] = tested on: PPARg:RXRa (NR concentration 180 nM, RXRa partner concentration 90 nM)
# Procedure, shortened: as §1
# [8] = tested on: PPARg:RXRa 270nM:90nM, anti-RXR (NR concentration 270 nM, RXRa partner concentration 90 nM)
# Procedure, shortened: as §1
# [9] = tested on: PPARg:RXRa 30nM:10nM, anti-RXR (NR concentration 30 nM, RXRa partner concentration 10 nM)
# Procedure, shortened: as §1
# [10] = tested on: PPARg:RXRa 90nM:30nM, anti-RXR (NR concentration 90 nM, RXRa partner concentration 30 nM)
# Procedure, shortened: as §1
# [11] = tested on: PPARg:RXRa DBDmut IVT, anti-RXR (DBD mutation: RXRa K156A/R161A, NR concentration 270 nM, RXRa partner concentration 90 nM)
# Procedure, shortened: as §1
# [12] = tested on: PPARg:RXRa IVT, anti-PPARg (NR concentration 270 nM, RXRa partner concentration 90 nM)
# Procedure, shortened: as §1
# [13] = tested on: PPARg DBDmut:RXRa IVT, anti-PPARg (DBD mutation: PPARg1 K132A/R137A, NR concentration 270 nM, RXRa partner concentration 90 nM)
# Procedure, shortened: as §1
# [14] = tested on: PPARg DBDmut IVT, anti-PPARg (DBD mutation: PPARg1 K132A/R137A, NR concentration 270 nM)
# Procedure, shortened: as §1
# [15] = tested on: PPARg homodimer (NR concentration 180 nM)
# Procedure, shortened: as §1
# [16] = tested on: PXR:RXRa (NR concentration 270 nM, RXRa partner concentration 90 nM)
# Procedure, shortened: as §1
# [17] = tested on: PXR homodimer (NR concentration 270 nM)
# Procedure, shortened: as §1
# [18] = tested on: RARa:RXR (NR concentration 270 nM, RXRa partner concentration 90 nM)
# Procedure, shortened: as §1
# [19] = tested on: RARa homodimer (NR concentration 270 nM)
# Procedure, shortened: as §1
# [20] = tested on: RARb:RXRa (NR concentration 270 nM, RXRa partner concentration 90 nM)
# Procedure, shortened: as §1
Sequence,PBM binding z-score [1],PBM binding z-score [2],PBM binding z-score [3],PBM binding z-score [4],PBM binding z-score [5],PBM binding z-score [6],PBM binding z-score [7],PBM binding z-score [8],PBM binding z-score [9],PBM binding z-score [10],PBM binding z-score [11],PBM binding z-score [12],PBM binding z-score [13],PBM binding z-score [14],PBM binding z-score [15],PBM binding z-score [16],PBM binding z-score [17],PBM binding z-score [18],PBM binding z-score [19],PBM binding z-score [20]
GCTATTAGTTGAAAGGTCAACCGAATGATTCTCG,5.42,6.07,4.71,5.26,1.55,5.77,7.71,6.96,6.56,7.52,1.5,3.85,0.539,0.804,3.47,5.54,1.29,6.55,1.86,4.97
CAAACTATGTCAAAGGTCAAAGTCGAGCCAACCA,6.52,6.3,5.11,5.79,2.93,7.19,11.9,10.2,10.4,11.8,5.12,6.61,1.88,0.733,3.54,5.93,1.52,7.09,2.38,5.1
TCATATAGGTAAAAGGTGAAACTCGGTGTGGTAA,2.3,2.26,0.259,2.39,0.198,5.64,9.08,8.59,8.64,9.69,5.96,5.4,0.902,1.04,1.99,2.27,0.443,3.48,1.82,2.26
TCATATAGGTAAATGCTAGGTGAAAGTTCGATCT,1.23,1.18,0.931,1.27,-0.0844,2.74,3.2,4.57,4.77,4.78,3.99,3.4,1.55,1.1,1.29,1.17,0.91,1.61,1.71,0.871
GGTCGGAGGACAAGGTCAGAGCTTTGTCCGTAGA,2.18,1.7,-0.109,1.42,-0.689,2.43,0.581,1.58,-0.506,0.714,0.195,1.61,-0.429,-1.06,1.09,1.63,0.0611,1.82,-0.267,3.62
GTACCAAGTTGAATAGGTCGTTGATGAGTAGGCG,0.0295,0.289,-0.317,0.163,-0.262,0.893,0.208,0.125,-0.197,-0.278,-0.264,0.17,0.192,0.767,0.638,0.225,0.216,0.609,0.578,0.926
GATACAGGGACAAGGCCAGAGTACGCGTATTGAT,-0.342,-0.63,-0.318,-0.797,-0.748,-0.534,0.946,0.318,0.00447,-0.175,0.111,0.0816,-0.754,-0.819,0.187,-0.396,0.236,-0.445,-0.566,0.943
ATCTCTAGGTACGACTCAGTTCAGTGAAGAACGC,0.373,0.42,0.735,0.686,1.15,0.0584,0.161,0.105,0.235,-0.098,0.59,0.456,0.443,1.02,0.793,1.4,1.82,0.363,1.28,0.504
CGTCCAAGGCCAATGCTAGGTCAGTGAAAGCATT,0.0419,-0.0335,0.187,-0.036,-0.831,0.242,-0.45,-0.432,-1.33,-0.866,-0.0283,0.421,-0.963,-1.46,0.131,0.224,-0.267,0.552,-1.03,2.19
GCATATAGGGAATACAAGGTGAAAGTCCGATTGT,0.23,-0.211,-0.101,-0.103,-0.489,0.924,0.818,0.797,0.0214,0.338,1.83,1.35,0.819,-0.152,0.308,0.0196,-0.0382,1.58,0.263,0.266
CGAACTAGATCATCCAGGACAGTGAATACATTGA,0.155,-0.152,0.195,-0.18,0.286,-0.169,0.554,-0.19,0.138,-0.219,2.02,1.22,0.762,0.684,0.315,-0.222,0.306,0.105,1.19,-0.2
GCTCGGAGGACAAGGTCAGACCTTTGTCCGTAGA,2.03,2.52,-0.219,1.95,0.0255,3.08,1.88,2.61,-0.0164,1.74,-0.401,1.17,-0.273,-0.216,0.937,2.18,-0.193,2.61,-0.422,3.67
CCTTACGGGTGACGAGGTTATAGCACGACGAGCG,0.791,0.766,-0.00764,0.572,-0.569,2.24,1.89,1.82,-0.0114,1.22,1.91,2.65,0.21,-0.275,1.21,0.931,-0.0569,1.52,0.128,1.1
ATATGTAGGTTATCGGGTGATTCAGTTTGCGCAT,0.87,1.16,0.949,1.33,0.879,3.39,5.08,5.04,2.59,4.28,7.59,7.22,2.9,2.24,1.51,1.07,1.12,0.995,1.96,1.15
TCTAGTTGTTCAAAGGTCACACACTCGAAATGCG,5.39,5.85,4.39,5.41,1.92,5.76,7.52,7.68,6.77,8.74,2.71,4.64,1.27,1.68,4.16,5.49,1.93,5.89,4.19,5
